mHTT-CaM PPI inh: disrupts binding of mutant huntingtin to calmodulin; AID 1671202; 190,000 compounds, 3.6% hits; inhibition, % at 15 µM; P42858; AlphaScreen His-mHTT/GST-CaM binding, luminescence;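 further: 0% = both proteins with DMSO and 100% = one protein alone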
Pf apPOL block: Pf-apPOL DNA polymerase inhibition | inhibition, % at 10 µM | 210,000 compounds, 0.25% hits | Recombinant Pf-apPOL, molecular beacon fluorescence, 1.5 h
An asterisk follows results filed as active; nt = no result given; ! = not active in a repeat. In the library only some 3.5% were active in any assay of this set; here they are far more common. No stated cut-off is given here; in the data, active means inhibition above about 50%; inactive means the rest.

SMILES	mHTT-CaM PPI inh	Pf apPOL block
CCN1CCN(c2ncc3c(n2)CCN(Cc2cccc(F)c2F)C3)CC1	32.0	5.0
COc1cccc(-n2ccnc2N2CCN(C(=O)c3ccc(F)c(F)c3)CC2)c1	53.7*	17.5
O=C1[C@H](Cc2ccccc2)NC/C=C\C[C@H](c2ccco2)N1Cc1ccccc1	51.0*	1.2
CC(=O)N(C)Cc1nn(-c2ccc(F)cc2)c2c1CN(Cc1ccccc1F)CC2	28.9	-5.2
COc1ccccc1C1C=C(c2ccc(Br)cc2)Nc2ncnn21 (stereo unspecified)	41.0	-7.5
Cc1ccc(C)c(N2CCN(C(=O)C3CCN(c4cncnc4N(C)C)CC3)CC2)c1	59.8*	2.2
CC(CCC(=O)NN=Cc1c[nH]c2ccccc12)C1CCC2C3C(O)CC4CC(O)CCC4(C)C3CCC12C (stereo unspecified)	100.1*	-3.1
Cc1ccc(C2=NN(C(=O)CN(C)C(=O)C3CC3)C(c3ccccc3)C2)cc1C (stereo unspecified)	27.3	-2.8
CNC(=O)CN1C(=O)/C(=C/c2ccc(Cl)cc2)Sc2ccccc21	10.0	4.3
O=C(Nc1nnc2ccccn12)c1cccc(F)c1	56.1*	-11.0
COc1cccc(Nc2nc(-c3ccccc3)cs2)c1	61.8*	0.6
Cc1ccccc1C(=O)N1CCc2c(c(C(=O)NCc3ccc(Cl)cc3)nn2C)C1	11.2	-3.6
O=C(Nc1ccc(C(F)(F)F)cc1)C(=O)NC1CCCCCC1	-3.0	-7.6
COc1ccc(C=C2Oc3cc(C)cc(O)c3C2=O)c(OC)c1OC	74.6*	-5.3
CCN1C(=O)Cc2cc(C(=O)N3CCN(c4ccccc4C)CC3)ccc21	68.0*	1.0
CN(C)c1cccc(C(=O)N2CCC(CCOCc3cccc(F)c3)CC2)c1	47.8	-6.1
O=c1[nH]nc(SCc2cccc(Oc3ccccc3)c2)c(=O)[nH]1	7.0	71.6*
CC(C)(C)n1nc2c(c1NC(=O)COc1ccc(Cl)cc1Cl)CSC2	13.0	-3.1
Cc1nn2c(N)cc(-c3ccccc3)nc2c1-c1ccccc1	83.3*	0.6
O=c1/c(=C/c2cccc(Br)c2)sc2nc(-c3ccccc3)nn12	-2.0	-2.1
Cc1nc(CNC(=O)C2CCN(C(=O)NCCc3ccccc3)CC2)cs1	-6.4	-3.0
COc1ccc(C=C2SC(=S)N(CCC(=O)O)C2=O)c(OC)c1	7.8	-5.8
CCOC(=O)c1ccc(NC(=O)N2CCCC2c2ccc(C)cc2)cc1 (stereo unspecified)	-6.9	-4.8
Oc1ccc(C2CC3CCC2C3)cc1O (stereo unspecified)	53.5*	-2.3
N#CC1=C(N)N(c2ccc(Br)cc2)C2=C(C(=O)CCC2)C1c1ccsc1 (stereo unspecified)	8.0	-0.4
SMILES	mHTT-CaM PPI inh	Pf apPOL block
COCc1cc(C)nc(SCC(=O)c2ccc(Cl)cc2Cl)c1C#N	-47.0	-3.7
CCS(=O)(=O)c1ccc(-c2nnc(NC(=O)c3c[nH]c4ccccc34)o2)cc1	12.6	-84.7
CCOC(=O)c1cccc(NC(=O)N2CCC3(CC2)Nc2ccccc2-n2cccc23)c1	65.7*	-5.3
C=CCNC(=O)c1c[nH]c2ccc(S(=O)(=O)N(C)c3ccc(Br)cc3)cc2c1=O	55.0*	-5.8
CC(Oc1ccccc1)C(=O)NC1CC(O)C(CO)C1 (stereo unspecified)	-3.8	-5.0
CC(C)Sc1cccc(-c2nnc(NC(=O)c3cc(-c4ccco4)on3)o2)c1	36.8	-47.8
O=C1NC(=O)C(=Cc2cn(CCOc3ccccc3)c3ccccc23)C(=O)N1	33.0	-52.4
COc1ccc(/C=C2\C(C)=C(C#N)c3nc(N)c(C#N)c(C)c32)cc1Br	20.0	-5.1
COc1cc(-c2nc3n(n2)C(c2ccccc2)C2=C(CCCC2=O)N3)cc(OC)c1OC (stereo unspecified)	52.4*	-2.6
CC(=O)Nc1c2ccc([N+](=O)[O-])cc2n2c(C)nc3ccc(Cl)cc3c12	-2.0	-5.4
Fc1ccc(N2CCN(c3ncc4c(n3)CCN(Cc3ccccc3)C4)CC2)cc1	14.1	-4.0
COc1ccccc1C(=O)Nc1ccc2nc(N3CCN(C)CC3)cc(C)c2c1	0.0	-7.3
CCc1ccc(C2=C/C(=C\c3cccnc3)C(=O)O2)cc1	-14.0	-2.4
NS(=O)(=O)c1ccc(Nc2nc(-c3ccc(Cl)c(Cl)c3)cs2)cc1	99.9*	0.9
COc1ccccc1C=C1Oc2c(ccc3c2CN(CCN2CCOCC2)CO3)C1=O	57.0*	-23.7
CN1c2ccc(Cl)cc2C(=O)NC12CCN(C(=O)Nc1ccc3c(c1)OCCO3)CC2	12.1	-6.1
COc1ccc(NC(=O)N2CCc3nc[nH]c3C2)c(OC)c1	13.1	73.1*
COc1ccc2c(c1)c1c3n2CCNC3CCC1 (stereo unspecified)	9.8	12.8
O=c1sc2c(n1-c1ccccc1)SCC1COc3ccccc3C21 (stereo unspecified)	66.0*	-13.6

Screening results: PubChem, University of Kansas High Throughput Screening Laboratory
